D1 antagonist: Antagonist of Human D 1 Dopamine Receptor: qHTS; activity change, negative = inhibition, % at 10 µM; HEK293 TREx D1 cells, calcium flux, dopamine EC80; active compounds read low; D(1A) dopamine receptor (Homo sapiens), P21728; hit rate 3.2% among 360,000; AID 504652, 2011; in the data active = activity change below about -30%; also: % is scaled to controls: 0 for no effect and ±100 for the full control effect
Target sequence (P21728 whole entry, looked up): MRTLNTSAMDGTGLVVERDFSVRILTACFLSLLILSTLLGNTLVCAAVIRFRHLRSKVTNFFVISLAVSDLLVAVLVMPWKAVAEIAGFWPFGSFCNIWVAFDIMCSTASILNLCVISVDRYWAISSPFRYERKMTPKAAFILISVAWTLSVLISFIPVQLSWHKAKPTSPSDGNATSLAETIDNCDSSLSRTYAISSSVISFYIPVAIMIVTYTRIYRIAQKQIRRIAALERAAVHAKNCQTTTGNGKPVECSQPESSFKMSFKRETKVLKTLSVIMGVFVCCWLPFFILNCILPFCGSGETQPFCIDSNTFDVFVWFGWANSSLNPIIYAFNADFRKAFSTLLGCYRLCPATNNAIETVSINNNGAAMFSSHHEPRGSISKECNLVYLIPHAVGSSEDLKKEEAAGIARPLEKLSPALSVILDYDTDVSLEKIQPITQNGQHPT
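HEK293 T-REx cells expressing inducible, force-coupled D1 receptor; no-wash Ca dye, 30–90 min RT. Cmpd → 180 s read at 1 Hz → EC80 DA → 180 s read.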
TRHR agonist-1: qHTS for Small Molecule Agonists and Allosteric Enhancers of Human TRH Receptor: Primary Screen for Agonists; TRHR cells, calcium flux fluo-8, FDSS agonist mode; activation, % at 2 µM; hit rate 0.18% among 360,000; in the data active = activation above about 30%; also: 0% is about no effect
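Fluo-8-loaded TRHR cells; 10 s baseline, compound added, kinetic Ca2+ fluorescence read 1/s, agonist mode.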
D1 agonist: Allosteric Agonists of the Human D1 Dopamine Receptor: qHTS | D(1A) dopamine receptor (Homo sapiens), P21728 | activation, % at 2 µM | HEK293 T-REx D1 cells, calcium flux, agonist mode | hit rate 1% among 360,000; in the data active = activation above about 30%; also: 0% is about no effect
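Inducible HEK293 T-REx D1 cells, force-coupled to calcium signalling, were plated at 4000 cells/well with tetracycline and held overnight at 30 C. After no-wash calcium dye loading, compound-evoked calcium rise over 180 s flagged agonists.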
TRHR enhancer-1: qHTS for Small Molecule Agonists and Allosteric Enhancers of Human TRH Receptor: Primary Screen for Enhancers; Thyrotropin-releasing hormone receptor (Homo sapiens), P34981; enhancement, % at 2 µM; TRHR cells, fluo-8 calcium fluorescence, EC20 TRH enhancement; hit rate 0.66% among 360,000; AID 493056, 2011; in the data active = enhancement above about 30%; also: 0% is about no effect
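TRHR-expressing cells loaded with fluo-8 calcium dye were read kinetically (ex 480/em 530) during compound addition, then stimulated with an EC20 of TRH (10 nM final). Enhancement of the Gq-mediated intracellular calcium response was scored.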
D1 potentiator: Potentiators of Human D1 Dopamine Receptor: qHTS; HEK293 TREx D1 cells, calcium flux, dopamine EC20 potentiation; hit rate 0.036% among 360,000; AID 504651, 2011; potentiation, % at 10 µM; D(1A) dopamine receptor (Homo sapiens), P21728; in the data active = potentiation above about 30%; also: 0% is about no effect
Glioma ERSR ind: qHTS for Inducers of the Endoplasmic Reticulum Stress Response (ERSR) in Human Glioma: qHTS | U87-MG GRP78 promoter luciferase reporter, 16 h | Potency, µM, inactives show top-dose activation, actives largely listed as activators | hit rate 0.02% among 420,000 | AID 602332, 2012; also: potency is read from the fitted curve at half-maximal effect; series mostly up to about 76 µM; % of control where 0% means no effect; nearly all actives have a fitted effect of over 35% in size
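ERSR induction read as luciferase luminescence (Bright-Glo, 10 min at room temperature) in stably transfected human U87-MG glioma cells exposed to compounds for 16 h, using GRP78 as sensor.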
TRHR enhancer-2: qHTS for Small Molecule Agonists and Allosteric Enhancers of Human TRH Receptor: Confirmation Screen for Enhancers | AID 493076, 2011 | 970 tested, under 10 active | shares compounds with TRHR enhancer-1 | TRH receptor cell assay, enhancer confirmation qHTS | activity change, negative = inhibition, % at 46.1 µM;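 also: compound effect scored on response to added TRH at EC20 of 10 nM; 0% is about no effect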
TRHR agonist-2: qHTS for Small Molecule Agonists and Allosteric Enhancers of Human TRH Receptor: Confirmation Screen for Agonists. shares compounds with TRHR enhancer-1. TRHR-expressing cells, agonist activation read-out. Potency, µM (highest dose often 46.1 µM), for the others: at the highest dose activation, usual class: activators. hit rate 8% among 970. AID 493078, 2011; also: potency is read from the fitted curve at half-maximal effect; 0% is about no effect; nearly all actives have a fitted effect of over 75% in size
* = called active by the depositor; ? = inconclusive; · = not tested or not shown. This is a sample that favours compounds with a hit; in the whole collection about 4% have one here. Unless noted, calls follow the shape of the dose curve; as a rule, active = well fitted curve in the direction sought with a large enough effect; inconclusive = small, poorly fitted or top-dose-only effect, or another doubt; inactive = no such curve, though single readings can be large; an effect the other way counts as inactive or inconclusive.

SMILES	D1 antagonist	TRHR agonist-1	D1 agonist	TRHR enhancer-1	D1 potentiator	Glioma ERSR ind	TRHR enhancer-2	TRHR agonist-2
COC(=O)CN(c1nc(C)cc(OC)n1)S(=O)(=O)c1ccccc1	-16.0	-0.6	1.4	68.1*	0.4	-4.6%	-7.2	1.5%
CCCNC(=O)Cc1ccsc1	-1.9	0.2	-0.8	-7.0	-1.9	-3.5%	·	·
O=C(Nc1ccc(Cl)cc1)c1ccc(OC2CSC2)cc1	-1.7	0.9	4.6	9.3	-2.5	2.6%	·	·
O=C(Nc1ccc(CN2CCOCC2)cc1)c1ccc(F)cc1	0.5	-1.3	2.4	56.5*	0.2	-2.1%	7.8	-0.7%
CCn1c(CNC(=O)COc2ccc(C(C)C)cc2)nnc1SCC(=O)Nc1cc(F)ccc1C	11.0	-1.5	5.0	41.2*	1.4	-3.6%	-2.5	3.0%
COc1ccc(CN2CCN(Cc3ccc(CO)o3)CC2CCO)cc1C (configuration not stated)	3.4	0.2	4.6	57.0*	0.8	1.0%	-0.8	1.2%
NC(=O)[C@@H]1CCCN1C(=O)[C@@H](Cc1cnc[nH]1)NC(=O)[C@@H]1CCC(=O)N1	3.6	84.5*	13.1	-12.3	0.2	-4.5%	-25.2	0.0146µM*
CN(C)c1ccc(C(=O)N2CC(=O)N(CCc3ccccc3)C(=O)C2)cc1	9.5	-0.1	2.0	-6.0	-1.5	-4.4%	·	·
COc1ccc(NC2CCCN(C(=O)CSc3ccncc3)C2)cc1 (configuration not stated)	43.7	-0.4	2.8	82.9*	-7.9	-5.1%	-1.3	-0.8%
CCOc1cc(/C=C(/C#N)C(=O)Nc2ccc(O)cc2)cc(Br)c1O	8.6	40.5*	47.6*	-3.7	-5.0	-3.6%	8.7	20.6µM*
Cc1ccc(Nc2nc(N)c([N+](=O)[O-])c(N3CCOCC3)n2)cc1	-10.1	0.3	2.7	12.0	0.8	0.5%	·	·
CCC(CC)C(=O)Nc1cc(-c2cn3cccnc3n2)ccc1OC	-5.5	0.0	0.7	-11.4	-2.2	-1.3%	·	·
Cc1c(C)c2ccc(OCC(=O)NCCCn3ccnc3)cc2oc1=O	-11.7	0.1	1.9	43.1*	-8.4	-3.6%	0.9	-0.5%
O=C(Nc1cccc2ncccc12)c1ccc(Cl)cc1	0.4	0.1	2.9	59.6*	4.3	-0.8%	2.1	-0.5%
COc1ccc(-c2[nH]ncc2CN2CCCN(c3ccccc3)CC2)c(F)c1	-24.8	1.0	7.6	-3.5	1.1	-4.6%	·	·
Cc1cc(C)nc(SCc2cc(=O)c(OC(=O)c3ccc(S(=O)(=O)N(C)C)cc3)co2)n1	-16.7	-0.9	10.1	2.2	-2.1	-3.8%	·	·
Clc1ccccc1-c1nnc2sc(-c3ccc(Br)o3)nn12	9.8	27.5	2.5	-4.9	2.2	2.7%	-14.1	1.0%
CC1=Nc2ccccc2/C1=C/c1sc(=S)n(-c2cccc(C(=O)O)c2)c1O	-4.8	29.4	48.9*	-6.4	2.5	-12.5%	2.2	20.6µM*
CC1(C(=O)NCCc2c[nH]c3ccccc23)CCN1Cc1ccccc1OC(F)F (configuration not stated)	·	·	·	·	·	-3.7%	·	·
O=S(=O)(c1cccc(S(=O)(=O)N2CCC(N3CCCCC3)CC2)c1)N1CCOCC1	13.5	0.2	-0.9	49.1*	-0.7	·	-2.5	1.1%
COc1ccc(CN2CC(=O)N(c3ccc(Cl)cc3)C2=S)cc1OC	-4.9	0.6	4.5	4.3	-1.2	-2.5%	·	·
COC(=O)COc1ccc(S(=O)(=O)Nc2cc([N+](=O)[O-])ccc2C)cc1	0.5	-0.1	5.0	44.5*	-5.2	-4.8%	3.8	-0.7%
Cc1ccc(N2CCN(C(=O)c3cc(C(=O)c4ccccc4C)c[nH]3)CC2)c(C)c1	18.8	-1.0	4.0	86.4*	·	5.5%	0.7	-0.5%
COc1cc(C2C3=C(CC(c4ccco4)CC3=O)Nc3ccccc3N2C(C)=O)cc(OC)c1OC (configuration not stated)	-4.4	0.0	1.3	-8.4	-0.1	-1.1%	·	·
CCCCNC(=O)c1cn(-c2ccc(OCC)cc2)c(=O)c2cc(OC)c(OC)cc12	12.2	0.9	1.6	47.0*	-5.5	0.0%	4.5	0.8%
SMILES	D1 antagonist	TRHR agonist-1	D1 agonist	TRHR enhancer-1	D1 potentiator	Glioma ERSR ind	TRHR enhancer-2	TRHR agonist-2
c1ccc2[nH]c(SCc3ccc(-c4nnco4)cc3)nc2c1	-7.5	-0.4	1.6	-4.6	-1.4	0.0%	·	·
NCCSC1CC(=O)N(c2ccc(F)cc2)C1=O (configuration not stated)	-10.3	1.1	2.0	-6.4	-3.5	-3.6%	·	·
CN1CCN(C(=S)NC(=O)c2cccc([N+](=O)[O-])c2)CC1	2.4	0.3	-1.4	49.9*	0.7	-3.4%	-2.9	-0.7%
COCCNC(=O)C(c1ccc(OC)cc1)N(C(=O)Cn1nnc2ccccc21)c1cccnc1 (configuration not stated)	-2.4	-0.5	2.4	42.2*	1.6	-1.9%	-5.1	-0.1%
Cn1nnnc1SCCNCc1ccccc1OCc1ccccc1	-22.0	-0.2	13.8	-3.5	-2.7	-3.0%	·	·
COc1ccc(Cn2c(-c3ccc(OC)cc3)nc3c(c(=O)c4ccccc4n3C)c2=O)cc1	3.4	1.4	15.0	-3.0	5.5	·	·	·
CC1CCN(S(=O)(=O)c2cccc(S(=O)(=O)N3CCOCC3)c2)CC1	-1.1	-0.3	7.2	4.5	-3.1	-5.6%	·	·
CC1(C)CC(=O)C2=C(C1)N(Cc1ccco1)C(=O)NC2(C(F)(F)F)C(F)(F)F	4.8	-0.2	0.0	2.9	-3.7	-2.7%	·	·
COc1cccc(NC(=O)c2cc3ccccc3o/c2=N\O)c1	-0.9	-0.2	-0.4	49.0*	2.5	-11.7%	6.4	-0.7%
O=C(NCCc1ccc(Cl)cc1)C12CC3CC(CC(O)(C3)C1)C2	6.5	0.4	-0.3	45.0*	1.0	4.7%	0.1	0.7%
CCN(CC(=O)Nc1c(F)cccc1F)C(=O)c1cccc(S(=O)(=O)N2CCCCCC2)c1	-4.8	0.4	1.0	41.5*	-9.8	-3.7%	-2.8	1.2%
